In publication PMC5540273 (PLoS ONE, 2017):

Assays:
Conditions in all cases: concentration: 1 μM, replicates: in singlicate; n = 1
[1] = system: T1, RSK2(Kin.Dom.1-N-terminal)
T1 construct: gene RPS6KA3

[2] = system: T2, RSK2(Kin.Dom.2-C-terminal)
T2 construct: gene RPS6KA3

[3] = system: T3, RSK3(Kin.Dom.1-N-terminal)
T3 construct: gene RPS6KA2

[4] = system: T4, RSK3(Kin.Dom.2-C-terminal)
T4 construct: gene RPS6KA2

[5] = system: T5, RSK4(Kin.Dom.1-N-terminal)
T5 construct: gene RPS6KA6

[6] = system: T6, RSK4(Kin.Dom.2-C-terminal)
T6 construct: gene RPS6KA6

S6K1 = system: S6K1
SBK1 = system: SBK1
SGK2 = system: SGK2
SGK3 = system: SGK3
SGK = system: SGK
SIK2 = system: SIK2
SIK = system: SIK
SLK = system: SLK
SNARK = system: T7, SNARK
T7 construct: gene NUAK2

SNRK = system: SNRK
SRC = system: SRC
SRMS = system: SRMS
SRPK1 = system: SRPK1
SRPK2 = system: SRPK2
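Also: KINOMEscan kinase panel screen.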

SMILES	%Inh [1]	%Inh [2]	%Inh [3]	%Inh [4]	%Inh [5]	%Inh [6]	%Inh (S6K1)	%Inh (SBK1)	%Inh (SGK2)	%Inh (SGK3)	%Inh (SGK)	%Inh (SIK2)	%Inh (SIK)	%Inh (SLK)	%Inh (SNARK)	%Inh (SNRK)	%Inh (SRC)	%Inh (SRMS)	%Inh (SRPK1)	%Inh (SRPK2)
Cc1cccc(-c2nc(Nc3ccc4ncsc4c3)c3ccccc3n2)n1 [GW867588]	8%	0%	0%	9%	6%	8%	0%	19%	0%	0%	5%	0%	10%	7%	6%	0%	7%	8%	0%	0%
COc1ccc(COc2cc(-n3cnc4ccccc43)sc2C(N)=O)cc1 [GSK1024304]	18%	16%	17%	5%	2%	23%	0%	0%	10%	1%	0%	0%	0%	9%	2%	0%	0%	0%	29%	0%
COc1ccc(Nc2nccc(N3CCC(NC(=O)Nc4cccc(C(C)=O)c4)C3)n2)cc1 (stereo not shown) [GSK1379731]	0%	0%	1%	0%	0%	2%	9%	20%	0%	0%	0%	0%	0%	0%	0%	0%	0%	0%	6%	0%
O=C(Nc1n[nH]c2cc(-c3cccc(F)c3)ccc12)C1CC1 [SB-735464]	0%	15%	2%	0%	9%	17%	49%	21%	0%	13%	13%	0%	0%	11%	0%	0%	0%	18%	36%	4%
O=C1Cc2cc(Nc3nc(NCc4cccc(S(=O)(=O)C(F)(F)F)c4)ncc3C(F)(F)F)ccc2N1	37%	15%	8%	0%	35%	0%	0%	0%	2%	33%	10%	0%	6%	0%	0%	0%	0%	0%	0%	6%
Nc1nc(-c2ccc3c(N)n[nH]c3c2)cc(N2CCCC2)n1 [GSK2227430]	0%	0%	20%	17%	0%	0%	0%	8%	0%	8%	0%	0%	0%	0%	3%	0%	0%	0%	4%	0%
CC(=O)Nc1ccc(COc2ccc(Nc3ccnc4cc(-c5ccccn5)ccc34)cc2)cc1.Cl [GW440148]	0%	6%	3%	11%	0%	26%	0%	0%	0%	8%	0%	0%	4%	0%	15%	0%	29%	88%	46%	12%
NCC(NC(=O)c1cc(-c2cn[nH]c2)c(-c2ccnc3[nH]ccc23)s1)c1ccccc1.O=C(O)C(F)(F)F.O=C(O)C(F)(F)F (stereo not shown) [GSK1325775]	35%	6%	7%	0%	21%	8%	53%	84%	79%	81%	74%	0%	0%	0%	92.2%	0%	0%	0%	81%	22%
Fc1ccc(-c2nn3c(OCC(F)(F)F)cccc3c2-c2ccncc2)cc1 [GW514784]	0%	0%	3%	8%	0%	89%	0%	2%	9%	0%	15%	0%	0%	0%	0%	0%	0%	0%	29%	0%
COCCNC(=O)c1ccc(-c2cc(C(=O)NC3CC3)cc(F)c2C)cc1 [GW868318]	40%	29%	16%	0%	41%	0%	29%	48%	20%	21%	36%	0%	6%	0%	16%	16%	23%	24%	7%	0%
COc1cc2ncn(-c3cc(OCc4sccc4Cl)c(C(N)=O)s3)c2cc1OC [GSK448459]	30%	21%	10%	0%	14%	20%	3%	4%	0%	0%	0%	13%	8%	99%	80%	0%	0%	0%	88%	0%
Cc1c2ccc(N(C)c3ccnc(Nc4cccc(S(N)(=O)=O)c4)n3)cc2nn1Cc1ccccc1.Cl.Cl [GW787226]	18%	0%	0%	0%	6%	0%	65%	0%	0%	0%	0%	42%	72%	66%	0%	0%	94.7%	67%	7%	0%
CCn1cnc2c(N)ncnc21 [GW345098]	0%	14%	0%	24%	0%	26%	17%	0%	22%	0%	25%	2%	19%	18%	0%	0%	20%	12%	24%	19%
Cc1nnc(-c2ccc(C)c(-c3ccc(C(=O)Nc4ccc(NS(C)(=O)=O)cc4)cc3)c2)o1 [GW702865]	0%	0%	0%	0%	0%	0%	0%	0%	0%	4%	2%	0%	0%	0%	1%	0%	0%	2%	23%	34%
Cc1nnc(-c2ccc3ncc(-c4ccc(S(C)=O)cc4)n3c2)o1 (stereo not shown)	7%	4%	0%	31%	0%	19%	0%	0%	13%	0%	0%	0%	9%	14%	0%	2%	0%	0%	0%	0%
Fc1ccc(-c2ncn(CCCN3CCOCC3)c2-c2cccnc2)cc1 [SB-211743]	34%	0%	0%	27%	20%	0%	0%	1%	0%	0%	39%	5%	0%	25%	0%	0%	0%	27%	0%	0%
[2H]C([2H])(c1cccc(C(F)(F)F)c1C)n1ccn2c(=O)nc(N3CCOCC3)cc12 [GSK2336394]	0%	18%	9%	0%	0%	21%	12%	24%	1%	0%	0%	0%	0%	22%	0%	0%	0%	0%	37%	0%
CCc1ccnc(/C=C/c2n[nH]c3cc(Sc4ccccc4C(=O)NC)ccc23)c1	8%	0%	13%	6%	18%	12%	6%	16%	0%	24%	0%	0%	0%	0%	10%	0%	4%	100%	53%	0%
O=C(NCCCN1CCOCC1)c1cccc(Nc2nccc(Nc3ccc(Oc4ccccc4)cc3)n2)c1 [GW663929]	0%	11%	7%	10%	0%	20%	0%	1%	12%	19%	1%	12%	68%	8%	22%	0%	81%	97.5%	25%	19%
Cc1ccc(C(=O)NCC(N)=O)cc1-n1c(C)cc(OCc2ccc(F)cc2F)c(Br)c1=O	0%	0%	22%	9%	0%	29%	3%	0%	0%	0%	0%	0%	6%	24%	0%	15%	16%	0%	0%	0%
